Assay outcomes: PubChem BioAssay, National Center for Advancing Translational Sciences (NCATS)
Hits are enriched below; roughly 2.5% of the tested compounds scored in any of these assays.
Pol kappa inh = DNA polymerase kappa (human) inhibition; Q9UBT6; purified Pol kappa, fluorescent DNA synthesis assay, 10 min; Potency, µM (top dose mostly 107 µM), actives largely listed as inhibitors; 400,000 compounds, 0.53% hits; AID 588579
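Readout: fluorescence, taken kinetically at 0 and 10 min. Conditions: 10 nM Pol kappa, 15 min RT compound preincubation, 50 nM substrate final. Controls: enzyme-free buffer wells.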
APE1 inh-1 = APE1 (human) endonuclease inhibition; P27695; recombinant APE1, TAMRA/BHQ-2 abasic DNA cleavage fluorescence; Potency, µM (series often up to 65.8 µM), actives largely listed as inhibitors; 350,000 compounds, 0.35% hits; AID 2517; note: nearly all actives have a fitted effect of over 55% in size
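0.75 nM APE1 + cpd, 15 min RT; start w/ 50 nM TAMRA/BHQ-2 THF-abasic dsDNA; kinetic fluor 525/598 nm ×3 reads @60 s; Δ(read3−read1); normalized to DMSO and NSC13755 control wells.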
POLH inh = inhibitors of human DNA polymerase eta; recombinant Pol eta, fluorescent DNA replication assay; 390,000 compounds, 1.2% hits; AID 588591; Q9Y253; Potency, µM (series often up to 114 µM), hits mostly inhibitors
Target sequence (Q9Y253 whole entry, looked up): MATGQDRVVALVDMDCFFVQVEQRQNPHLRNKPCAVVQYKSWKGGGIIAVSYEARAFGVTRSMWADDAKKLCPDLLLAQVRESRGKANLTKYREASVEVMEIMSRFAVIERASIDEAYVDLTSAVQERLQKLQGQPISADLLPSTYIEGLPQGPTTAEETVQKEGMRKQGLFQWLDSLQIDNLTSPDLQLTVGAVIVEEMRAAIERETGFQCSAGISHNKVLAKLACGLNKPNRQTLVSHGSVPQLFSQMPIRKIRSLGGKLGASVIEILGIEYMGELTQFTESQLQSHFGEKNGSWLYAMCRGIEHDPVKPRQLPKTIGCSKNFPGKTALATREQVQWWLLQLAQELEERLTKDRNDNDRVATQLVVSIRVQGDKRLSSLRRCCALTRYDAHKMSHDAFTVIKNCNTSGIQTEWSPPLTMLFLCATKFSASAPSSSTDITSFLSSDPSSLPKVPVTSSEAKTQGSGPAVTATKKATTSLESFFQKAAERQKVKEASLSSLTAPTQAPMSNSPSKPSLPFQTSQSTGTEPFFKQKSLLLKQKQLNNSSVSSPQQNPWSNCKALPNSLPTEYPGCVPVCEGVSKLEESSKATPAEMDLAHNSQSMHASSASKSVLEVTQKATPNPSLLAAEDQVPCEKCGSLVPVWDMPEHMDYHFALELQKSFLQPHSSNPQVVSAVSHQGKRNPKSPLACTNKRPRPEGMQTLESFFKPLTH
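Pol eta at 10 nM preincubated with compounds 15 min at room temperature; reaction started with fluorescent substrate (50 nM final) and read kinetically at 0 and 10 min.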
POLB inh = blocks human DNA polymerase beta activity | P06746 | Pol beta primer extension/strand displacement, fluorescence kinetic | Potency, µM (highest dose often 114 µM), hits mostly inhibitors | 340,000 compounds, 1.3% hits
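Reaction started by 50 nM substrate onto compound-treated Pol beta (10 nM, 15 min preincubation, room temperature); plates read at 0 min and 10 min. Normalized concentration-effect data fitted by four-parameter Hill equation.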
POLI inh = inhibitors of human DNA polymerase iota; Q9UNA4; 390,000 compounds, 1% hits; Potency, µM (doses to about 115 µM), actives largely listed as inhibitors; Pol iota fluorescent replication assay, 10 min; AID 588590
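Pol iota at 10 nM preincubated 15 min with compounds at room temperature; reaction started with fluorescent substrate, 50 nM final. Fluorescence read kinetically at 0 and 10 min; buffer-only wells as negative control.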
L3MBTL1 block = inhibitors of human L3MBTL1; AlphaScreen L3MBTL1–H3K9me1 peptide binding; Potency, µM (doses to about 57.1 µM), hits mostly inhibitors; 230,000 compounds, 0.66% hits; note: nearly all actives have a fitted effect of over 60% in size
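L3MBTL1 50 nM + b-AHA-H3(1-15)K9me1 75 nM, 30 min RT; compound added, 30 min RT; streptavidin donor/Ni-chelate acceptor beads 10 ug/mL each final, 30 min RT dark; AlphaScreen read.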
DNA dye displace = displaces fluorescent dye from DNA, flagging APE1 artifacts. DNA fluorescent dye displacement counterscreen, fluorescence. Potency, µM (doses to about 28.5 µM), hits mostly inhibitors. shares compounds with APE1 inh-1. 480 compounds, 7% hits;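 note: loss of thiazole orange fluorescence as the dye is displaced from duplex DNA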
EndoIV counter = counter-screen for APE1 inhibitors: inhibitors of E. coli endonuclease IV; AID 2565; Potency, µM (doses to about 27.1 µM), actives largely listed as inhibitors; shares compounds with APE1 inh-1; E. coli Endo IV, fluorogenic AP-site DNA cleavage; 560 compounds, 4% hits
APE1 inh-2 = APE1 (human) endonuclease inhibition, confirmation; shares compounds with APE1 inh-1; purified APE1, fluorogenic abasic-site DNA cleavage; Potency, µM (titrated, usually from 57.1 µM), actives largely listed as inhibitors; 750 compounds, 44% hits; note: nearly all actives have a fitted effect of over 30% in size
APE1 FP inh = APE1 (human) DNA binding inhibition, fluorescence polarization. shares compounds with APE1 inh-1. Potency, µM (highest dose often 28.5 µM), most hits filed as inhibitors. 480 compounds, 7% hits. APE1 binding to TAMRA-labelled double-stranded DNA, fluorescence polarization displacement
A number is an active result; [ ] = another dose, or the depositor's remark. Calls come from the whole dose curve; as a rule, active = well fitted curve in the direction sought with a large enough effect; inconclusive = small, poorly fitted or top-dose-only effect, or another doubt; inactive = no such curve, though single readings can be large; an effect the other way counts as inactive or inconclusive.

For c1ccc2cc(C3CCCCC3)ncc2c1 the results were Pol kappa inh inactive, APE1 inh-1 inactive, POLH inh inactive, POLI inh inactive and L3MBTL1 block inactive.
For Cc1c(C(=O)OCC(=O)NCc2ccco2)cccc1[N+](=O)[O-] the results were Pol kappa inh inactive, APE1 inh-1 inconclusive, POLH inh 25.1µM, POLI inh 56.2µM and L3MBTL1 block inactive.
COc1ccccc1N1CCN(C(=O)[C@@H]2CCCN2C2=NS(=O)(=O)c3ccccc32)CC1 was read as POLH inh inactive.
Screening CC1=NN(c2ccccc2)C(=O)C1 returned Pol kappa inh inactive, APE1 inh-1 inconclusive, POLH inh inactive, POLB inh inactive, POLI inh inconclusive and L3MBTL1 block inactive.
`COc1ccccc1Oc1nc2c(c(=O)n(Cc3ccccc3F)c(=O)n2C)n1C` gave Pol kappa inh inactive, APE1 inh-1 inconclusive, POLH inh inactive, POLB inh 18µM, POLI inh inactive and L3MBTL1 block inconclusive.
For Cc1cncn1CCc1nc2c3ccccc3nc(SCC(=O)Nc3cccc(Cl)c3)n2n1 the results were Pol kappa inh inactive, APE1 inh-1 inactive, POLH inh inactive, POLB inh inactive, POLI inh inactive and L3MBTL1 block inactive.
For CCc1ccc(C(=O)NNC(=O)C2CC(=O)N(c3ccc4c(c3)OCCO4)C2)cc1 (stereo not drawn) the results were Pol kappa inh inactive, APE1 inh-1 inactive, POLH inh inactive, POLI inh inactive and L3MBTL1 block inactive.
C=CCc1cccc(/C=C/c2cc(=O)c3ccccc3[nH]2)c1O was read as Pol kappa inh inactive, APE1 inh-1 inactive, POLH inh inconclusive, POLB inh 40µM, POLI inh inconclusive and L3MBTL1 block inactive.
For COc1ccc2c3c(c(=O)oc2c1)C1O[C@](c2ccsc2)(Cc2cc(C#N)ccc21)O3 the results were APE1 inh-1 inactive[12.4 µM] and POLB inh 3.2µM.
`CS(=O)(=O)N1Cc2ccccc2CC1C(=O)OCC(=O)Nc1ccc2ccccc2c1` (stereo not drawn) gave Pol kappa inh inconclusive, APE1 inh-1 inconclusive, POLH inh inconclusive, POLB inh 3.2µM, POLI inh inconclusive, DNA dye displace inconclusive, EndoIV counter inconclusive, APE1 inh-2 inconclusive and APE1 FP inh inconclusive.
Screening CCN=C1SC(C(=O)Nc2cc(Cl)cc(Cl)c2)CC(=O)N1CC (stereo not drawn) returned Pol kappa inh inactive, APE1 inh-1 inactive, POLH inh inactive, POLB inh inactive, POLI inh inactive and L3MBTL1 block inactive.
`CCCCCCc1ccc(C(=O)CCN(C)C)cc1` gave Pol kappa inh inactive, APE1 inh-1 inactive and POLI inh inactive.
Screening CCOC(=O)NC1(NC(C)C)Oc2ccccc2O1 returned Pol kappa inh inactive, APE1 inh-1 22µM, POLH inh inactive, POLB inh inactive, POLI inh inconclusive, DNA dye displace inactive, EndoIV counter inactive, APE1 inh-2 inconclusive and APE1 FP inh inactive.
Screening CCCn1c(N)c(C(=O)CSc2nnc(-c3c[nH]c4ccccc34)n2C2CC2)c(=O)[nH]c1=O returned Pol kappa inh inactive, APE1 inh-1 inactive, POLH inh inactive, POLI inh inactive and L3MBTL1 block inactive.
`O=C(O)C1C2CCC(O2)C1C(=O)Nc1ccc(F)c(Cl)c1` (stereo not drawn) gave Pol kappa inh inactive, APE1 inh-1 inactive, POLH inh inactive, POLB inh inactive, POLI inh inactive and L3MBTL1 block inactive.
For Cc1ccc(NC(=S)NNc2ccc([N+](=O)[O-])cc2S(=O)(=O)Nc2ccccc2C(=O)O)cc1C the results were Pol kappa inh inactive, APE1 inh-1 inactive, POLH inh 28µM, POLB inh inconclusive, POLI inh inactive and L3MBTL1 block inactive.
O=C1C(O)=C(O)C(=O)C(O)=C1O was read as Pol kappa inh 8.9µM and APE1 inh-1 10µM.
`O=C(CSc1ccc(Br)c2cccc(Cl)c12)Nc1ccc(S(=O)(=O)Nc2nccs2)cc1` gave Pol kappa inh inconclusive, APE1 inh-1 inactive, POLH inh 45µM, POLB inh 50µM, POLI inh inconclusive and L3MBTL1 block inactive.
NS(=O)(=O)c1ccc(N=Nc2c(=O)[nH]n3c(=O)c4c([nH]c23)CCCC4)cc1 was read as Pol kappa inh inactive, APE1 inh-1 inactive, POLH inh inactive, POLB inh inactive, POLI inh inactive and L3MBTL1 block inactive.
COC(=O)/C=c1/s/c(=C(\C#N)C(=O)NCc2ccco2)n(-c2ccccc2)c1=O was read as Pol kappa inh inactive, APE1 inh-1 inactive, POLH inh inconclusive, POLB inh inactive, POLI inh 89µM and L3MBTL1 block inactive.
Screening Cc1cc(C)cc(NC(=O)c2oc3ccc4c(c3c2C)C(=O)CC(C)(C)O4)c1 returned Pol kappa inh inactive, POLH inh inactive, POLB inh inactive and POLI inh inactive.
Screening O=c1cc(CCl)nc2sc3ccccc3n12 returned Pol kappa inh inconclusive, APE1 inh-1 inconclusive, POLH inh 50µM, POLB inh inconclusive, POLI inh 35µM, L3MBTL1 block inconclusive and APE1 inh-2 inconclusive.
Screening O=C1CSC(=S)N1N1C(=O)c2cccc([N+](=O)[O-])c2C1=O returned APE1 inh-1 inconclusive, POLB inh 3.2µM and APE1 inh-2 inconclusive.
`COc1cccc(Cn2c(=O)c(-c3cccc(C#N)c3)nc3cnc(N4CCOCC4)nc32)c1` gave Pol kappa inh inactive and APE1 inh-1 inactive.
Screening COc1ccc(O)c(/C=N/NC(=O)c2cccc(N3CCCC3=O)c2)c1 returned Pol kappa inh inactive, APE1 inh-1 inactive, POLH inh inactive, POLB inh inactive and POLI inh inconclusive.
Screening CN(C)S(=O)(=O)N(CC(=O)NCCSCc1ccccc1)c1ccccc1 returned Pol kappa inh inconclusive, APE1 inh-1 inconclusive, POLH inh inconclusive, POLB inh 35.5µM and POLI inh inconclusive.
Screening Cc1cc(C(C)(C)C)cc(C)c1COC(=O)CN1C(=O)NC2(CCCC2)C1=O returned Pol kappa inh inactive, APE1 inh-1 inactive, POLH inh inactive, POLI inh inactive and L3MBTL1 block inactive.
Screening Cc1ccc(-n2c(=O)c3ccc(C(=O)NCc4ccccc4Cl)cc3n(CC(=O)Nc3cccc(F)c3)c2=O)cc1 returned Pol kappa inh inactive, POLH inh inactive, POLB inh inactive and POLI inh inactive.
